Screening results as filed in PubChem BioAssay.
mHTT CaM bind: mutant huntingtin-calmodulin interaction inhibitors – biochemical, AlphaScreen, primary screen. inhibition, % at 15 µM. AID 1671202, 2021. AlphaScreen His-mHTT/GST-CaM binding, luminescence. 190,000 compounds, 3.6% hits. P42858;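 note: 0% = both proteins with DMSO and 100% = one protein alone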
Pf apPOL block: Pf-apPOL inhibitors, biochemical, fluorescence; Plasmodium falciparum apicoplast DNA polymerase (apPOL); Recombinant Pf-apPOL, molecular beacon fluorescence, 1.5 h; inhibition, % at 10 µM; 210,000 compounds, 0.25% hits
Starred values were filed as active, the others as inactive; x = not tested or not shown. This is one part of a sample in which hits are shown more often than they occur. Cut-off read from the data, not from the text of the source: active = inhibition above about 50%; inactive = the rest.

SMILES	mHTT CaM bind	Pf apPOL block
CCCCNC(=O)CCC1N=C2c3ccccc3N=C(SCc3ccc([N+](=O)[O-])cc3)N2C1=O (stereo unspecified)	3.0	-1.7
CCCc1cc(=O)n2[nH]c(Cc3ccccc3)c(-c3ccccc3OC)c2n1	0.1	1.9
COC(=O)CCN1C(=O)C(=Cc2ccc(O)c(OC)c2)SC1=S	21.3	-17.5
Cc1ccc2c(c1)NC1(CCN(C(=O)c3cccc(F)c3)CC1)c1cccn1-2	61.9*	0.8
CCN(CC)c1ccc(/C=C2/N=C(c3ccccc3)NC2=O)cc1	88.0*	-4.7
COc1ccc(/C=C(\C#N)c2nc3ccc(C)cc3[nH]2)cc1	3.5	-13.6
COc1ccccc1C1CC(c2ccc(F)cc2)=NN1C(=O)CN1CCCCC1 (stereo unspecified)	100.2*	-0.2
COc1ccc2[nH]cc(CCN3CC(C(=O)Nc4ccc(C)cc4C)CC3=O)c2c1 (stereo unspecified)	12.2	-2.8
COc1ccc2c(CN3CCC(Cc4ccccc4)CC3)cc(=O)oc2c1	-23.2	-3.9
COc1cccc(C2=NC(C)(CC(C)C)NC(c3ccccc3O)C2)c1 (stereo unspecified)	98.0*	-1.0
COc1ccccc1C=CC(=O)c1cc(Br)ccc1O	6.1	-3.4
CC(C)(C)c1[nH]nc2c1C(c1ccccc1C(F)(F)F)C(C#N)=C(N)O2 (stereo unspecified)	16.0	0.1
COc1ccccc1C1N(c2ccc(Cl)cc2)C(=O)C2CCCN21 (stereo unspecified)	50.3*	-2.0
O=C1C(NS(=O)(=O)c2cc(F)ccc2F)CCN1c1ccccc1 (stereo unspecified)	-10.2	-0.5
CC1CN(C(=O)c2ccccc2NC(=O)c2ccc(Br)cc2)CC(C)O1 (stereo unspecified)	-5.6	1.0
Cc1ccc(Cn2c(=O)cc(C(=O)N3CCC4(CC3)OCCO4)c3ccccc32)cc1	59.0*	0.8
CCOc1nc(NCCN2CCOCC2)nc(Nc2ccc(I)cc2)n1	57.0*	6.0
CC(C)CCNC(=O)CCS(=O)(=O)Cc1cccc(Cl)c1	-12.0	-15.5
CSc1nnc2c(n1)OC(c1ccc(Cl)c([N+](=O)[O-])c1)Nc1ccccc1-2 (stereo unspecified)	9.0	-4.0
O=[N+]([O-])c1c(Cl)cc(O)c2c1C1C=CCC1C(c1ccc(Br)cc1)N2 (stereo unspecified)	98.0*	-3.9
Cc1ccc(-c2[nH]c3ccccc3c2C)cc1[N+](=O)[O-]	64.0*	0.2
CN1CCN(C(=O)CN2C(=O)/C(=C/c3cccc(Cl)c3)Sc3ccccc32)CC1	33.0	-2.2
COc1cc(CN2CCCCCCC2)cc([N+](=O)[O-])c1O	5.3	-6.3
O=C(Nc1cccc(F)c1)N1CCC2(CC1)Nc1cc(F)ccc1-n1cccc12	87.3*	-0.6
CCN(Cc1ccccc1)S(=O)(=O)c1ccc(C(=O)Nc2nnc(CSC)o2)cc1	12.0	-12.8
SMILES	mHTT CaM bind	Pf apPOL block
CCN(CC)c1cc2c(c3c1ccn3C)C1CCC2O1 (stereo unspecified)	5.3	2.0
CCOc1cc(C(=O)NCCSc2c(C)[nH]c3ccccc23)cc(OCC)c1OCC	19.0	-6.3
COc1cccc(C2CC(c3ccc(Br)cc3)Nc3nnnn32)c1 (stereo unspecified)	17.0	-5.4
N#CC(C#N)=C(N=C(Nc1ccccc1)c1ccc([N+](=O)[O-])cc1[N+](=O)[O-])C(F)(F)F	8.0	-5.4
Cc1ccc(C)n1-c1ccc(Cl)c(O)c1	96.4*	-1.1
Cc1ccc2cccc(SCc3ccc([N+](=O)[O-])cc3)c2n1	3.2	-1.1
CCc1noc(-c2cnc3nc(C)ccc3c2NCc2ccccc2C)n1	-6.2	-26.4
Clc1ccc(C=NNc2ccc(-c3cnco3)cc2)cc1	x	-3.6
COc1ccccc1Nc1nc(-c2cccnc2)cs1	25.0	-2.5
COc1cc(C2C(C#N)=C(N)Oc3c2c(C)nn3-c2cccc(Cl)c2)cc(OC)c1O (stereo unspecified)	64.0*	-2.3
Cn1c(SCC(=O)NCc2ccccc2)nnc1-c1ccc2ncccc2c1	x	-7.8
CNC(=O)N1CCc2[nH]cnc2C1c1ccncc1 (stereo unspecified)	-4.7	-1.8
O=C(c1ccc(F)cc1)N1CCCC2(CC(c3ccc(Cl)cc3)=CO2)C1 (stereo unspecified)	-5.1	-3.7
Cc1ccnc(NS(=O)(=O)c2ccc(NC(=O)CSc3nc(C)cc(=O)[nH]3)cc2)n1	-3.0	-1.7
OCc1nc2ccccc2n1Cc1ccccc1	-0.5	1.0
COC(=O)C1=C(N)Oc2c(oc(CO)cc2=O)C1c1cccnc1 (stereo unspecified)	-0.6	-3.4
Cc1ccc2c(c1)C1C=CCC1C(c1ccccc1Br)N2 (stereo unspecified)	77.0*	-8.2
C=CCSc1nc(O)c(C(c2ccccc2)c2ccccc2)c(=O)[nH]1	-7.0	-4.0
Cc1cc(C(=O)ON=C(N)COc2ccc([N+](=O)[O-])cc2)no1	x	1.8
Cc1cccc(NC(=O)NC2CCN(c3ccc(F)cc3)C2=O)c1 (stereo unspecified)	-1.3	-0.2
Cc1cccc(NC(=O)CN2CCC(c3nc(-c4ccc(F)cc4)no3)CC2)c1	-6.8	-4.7
O=c1cc2oc3cc(O)c(-c4ccc(O)cc4O)cc3nc-2cc1-c1ccc(O)cc1O	100.3*	x
CC(=O)NC1=NN(C(C)=O)C2(S1)C(=O)N(C(C)=O)c1ccccc12 (stereo unspecified)	5.0	-3.4
